Laboratory results reported in the supplement of paper PMC11732987, “Enantioselective OTUD7B fragment discovery through chemoproteomics screening and high-throughput optimisation” (Communications Chemistry, 2025).

Key:
Experiment in all cases: log2 ratio of Biotin-Ahx-Ub-VS probe labelling (fragment/DMSO); higher = less target engagement (more negative = stronger competition), active = hit call of the paper (q ≤ 0.05, log2 ratio ≤ -1)
Conditions in all cases: compound concentration: 200 uM; treatment time: 3 h
USP42 = biological target: T1, USP42 (UniProt Q9H9J4)
T1 sequence (whole entry): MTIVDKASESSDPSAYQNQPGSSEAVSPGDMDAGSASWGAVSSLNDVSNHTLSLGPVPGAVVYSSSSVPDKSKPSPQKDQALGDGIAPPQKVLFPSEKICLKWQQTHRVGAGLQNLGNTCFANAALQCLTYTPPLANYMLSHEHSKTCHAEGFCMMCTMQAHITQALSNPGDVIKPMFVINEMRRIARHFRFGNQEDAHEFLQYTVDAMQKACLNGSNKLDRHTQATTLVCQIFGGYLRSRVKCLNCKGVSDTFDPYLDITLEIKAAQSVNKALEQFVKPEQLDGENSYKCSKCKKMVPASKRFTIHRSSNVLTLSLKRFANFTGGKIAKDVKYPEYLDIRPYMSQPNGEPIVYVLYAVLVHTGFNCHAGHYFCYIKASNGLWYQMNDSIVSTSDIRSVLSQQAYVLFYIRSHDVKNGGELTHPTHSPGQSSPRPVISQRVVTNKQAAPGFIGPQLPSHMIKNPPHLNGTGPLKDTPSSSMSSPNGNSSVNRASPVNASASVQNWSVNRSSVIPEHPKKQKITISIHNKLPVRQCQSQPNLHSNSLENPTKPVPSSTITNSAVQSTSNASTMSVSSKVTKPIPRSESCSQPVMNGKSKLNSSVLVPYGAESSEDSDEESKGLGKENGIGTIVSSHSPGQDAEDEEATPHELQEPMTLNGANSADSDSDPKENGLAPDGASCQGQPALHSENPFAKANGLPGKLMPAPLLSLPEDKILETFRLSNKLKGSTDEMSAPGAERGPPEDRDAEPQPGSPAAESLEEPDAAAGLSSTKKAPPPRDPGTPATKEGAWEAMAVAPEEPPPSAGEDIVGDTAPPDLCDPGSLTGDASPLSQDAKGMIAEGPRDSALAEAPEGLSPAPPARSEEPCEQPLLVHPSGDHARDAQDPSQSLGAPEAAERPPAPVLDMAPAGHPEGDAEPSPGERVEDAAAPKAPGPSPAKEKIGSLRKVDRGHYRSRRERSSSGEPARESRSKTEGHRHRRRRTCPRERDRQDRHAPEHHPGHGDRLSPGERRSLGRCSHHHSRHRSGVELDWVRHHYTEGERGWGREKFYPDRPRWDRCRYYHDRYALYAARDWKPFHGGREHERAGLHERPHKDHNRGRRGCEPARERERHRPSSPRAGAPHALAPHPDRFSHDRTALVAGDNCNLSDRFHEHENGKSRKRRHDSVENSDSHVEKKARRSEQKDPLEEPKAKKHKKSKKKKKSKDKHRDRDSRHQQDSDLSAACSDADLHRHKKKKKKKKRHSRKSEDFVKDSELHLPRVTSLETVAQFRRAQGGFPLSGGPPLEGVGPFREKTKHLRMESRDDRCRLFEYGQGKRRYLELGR
Procedure, shortened: (§1)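 In triplicate, 495 µg of HEK293T lysate per sample was incubated with fragment at 200 µM or vehicle for 3 h. Biotin-Ahx-Ub-VS was then added to 0.5 µM final for 1 h, and labelled DUBs were captured with NeutrAvidin, digested with LysC and trypsin, and measured by diaPASEF LC-MS/MS. Data are average log2 fragment/vehicle ratios by unpaired t-test from global-median-normalised Spectronaut label-free quantities, restricted to proteins with ≥2 unique peptides.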

USP46 = USP46 (UniProt P62068)
Chain of USP46 (P62068 whole entry): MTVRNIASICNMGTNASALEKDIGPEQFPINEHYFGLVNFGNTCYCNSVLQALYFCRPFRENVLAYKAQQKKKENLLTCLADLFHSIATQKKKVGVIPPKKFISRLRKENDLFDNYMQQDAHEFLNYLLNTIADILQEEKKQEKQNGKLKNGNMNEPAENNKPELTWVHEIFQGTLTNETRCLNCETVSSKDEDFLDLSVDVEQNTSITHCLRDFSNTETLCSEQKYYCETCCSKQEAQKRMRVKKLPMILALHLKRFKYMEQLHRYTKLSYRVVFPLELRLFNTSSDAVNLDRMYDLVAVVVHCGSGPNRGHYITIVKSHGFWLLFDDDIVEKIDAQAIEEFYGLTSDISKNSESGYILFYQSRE
Procedure, shortened: as §1

USP47 = biological target: T2, USP47 (UniProt Q96K76)
T2 sequence (whole entry): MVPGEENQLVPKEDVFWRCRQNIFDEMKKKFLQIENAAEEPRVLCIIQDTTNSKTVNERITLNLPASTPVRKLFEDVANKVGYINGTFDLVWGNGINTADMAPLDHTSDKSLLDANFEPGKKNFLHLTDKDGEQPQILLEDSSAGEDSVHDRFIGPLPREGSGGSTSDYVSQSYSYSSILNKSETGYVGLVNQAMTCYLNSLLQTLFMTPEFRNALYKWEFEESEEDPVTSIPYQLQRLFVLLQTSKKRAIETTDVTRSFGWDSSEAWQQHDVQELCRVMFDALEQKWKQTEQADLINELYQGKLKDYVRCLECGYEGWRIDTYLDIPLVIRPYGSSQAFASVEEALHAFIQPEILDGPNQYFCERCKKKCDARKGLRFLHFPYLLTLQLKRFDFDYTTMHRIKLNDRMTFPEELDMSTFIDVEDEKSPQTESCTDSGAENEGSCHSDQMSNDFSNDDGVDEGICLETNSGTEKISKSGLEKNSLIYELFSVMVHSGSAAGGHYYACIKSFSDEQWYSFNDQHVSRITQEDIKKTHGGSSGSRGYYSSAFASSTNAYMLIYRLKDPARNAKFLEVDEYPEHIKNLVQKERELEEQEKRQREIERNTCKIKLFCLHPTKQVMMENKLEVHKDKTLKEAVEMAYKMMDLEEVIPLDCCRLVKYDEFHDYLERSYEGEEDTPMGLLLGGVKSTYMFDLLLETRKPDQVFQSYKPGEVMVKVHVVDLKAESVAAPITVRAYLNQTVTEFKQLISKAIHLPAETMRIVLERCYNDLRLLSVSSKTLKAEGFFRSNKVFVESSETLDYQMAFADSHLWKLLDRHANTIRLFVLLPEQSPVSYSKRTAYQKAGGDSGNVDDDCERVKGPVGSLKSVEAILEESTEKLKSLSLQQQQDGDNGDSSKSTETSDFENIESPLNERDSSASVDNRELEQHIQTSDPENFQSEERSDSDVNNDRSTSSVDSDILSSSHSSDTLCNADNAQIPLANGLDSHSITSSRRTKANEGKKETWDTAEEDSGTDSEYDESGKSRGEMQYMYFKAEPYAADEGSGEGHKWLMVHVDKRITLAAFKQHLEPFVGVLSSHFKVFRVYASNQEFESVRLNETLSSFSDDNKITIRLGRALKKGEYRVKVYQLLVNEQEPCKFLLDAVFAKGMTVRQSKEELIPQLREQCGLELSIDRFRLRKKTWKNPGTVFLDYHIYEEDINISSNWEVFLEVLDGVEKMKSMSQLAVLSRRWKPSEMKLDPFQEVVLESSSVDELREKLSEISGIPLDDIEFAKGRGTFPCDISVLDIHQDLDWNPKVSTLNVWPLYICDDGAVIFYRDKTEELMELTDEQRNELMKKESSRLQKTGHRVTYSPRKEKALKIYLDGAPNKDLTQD
Procedure, shortened: as §1

USP48 = biological target: T3, USP48 (UniProt Q86UV5)
T3 sequence (whole entry): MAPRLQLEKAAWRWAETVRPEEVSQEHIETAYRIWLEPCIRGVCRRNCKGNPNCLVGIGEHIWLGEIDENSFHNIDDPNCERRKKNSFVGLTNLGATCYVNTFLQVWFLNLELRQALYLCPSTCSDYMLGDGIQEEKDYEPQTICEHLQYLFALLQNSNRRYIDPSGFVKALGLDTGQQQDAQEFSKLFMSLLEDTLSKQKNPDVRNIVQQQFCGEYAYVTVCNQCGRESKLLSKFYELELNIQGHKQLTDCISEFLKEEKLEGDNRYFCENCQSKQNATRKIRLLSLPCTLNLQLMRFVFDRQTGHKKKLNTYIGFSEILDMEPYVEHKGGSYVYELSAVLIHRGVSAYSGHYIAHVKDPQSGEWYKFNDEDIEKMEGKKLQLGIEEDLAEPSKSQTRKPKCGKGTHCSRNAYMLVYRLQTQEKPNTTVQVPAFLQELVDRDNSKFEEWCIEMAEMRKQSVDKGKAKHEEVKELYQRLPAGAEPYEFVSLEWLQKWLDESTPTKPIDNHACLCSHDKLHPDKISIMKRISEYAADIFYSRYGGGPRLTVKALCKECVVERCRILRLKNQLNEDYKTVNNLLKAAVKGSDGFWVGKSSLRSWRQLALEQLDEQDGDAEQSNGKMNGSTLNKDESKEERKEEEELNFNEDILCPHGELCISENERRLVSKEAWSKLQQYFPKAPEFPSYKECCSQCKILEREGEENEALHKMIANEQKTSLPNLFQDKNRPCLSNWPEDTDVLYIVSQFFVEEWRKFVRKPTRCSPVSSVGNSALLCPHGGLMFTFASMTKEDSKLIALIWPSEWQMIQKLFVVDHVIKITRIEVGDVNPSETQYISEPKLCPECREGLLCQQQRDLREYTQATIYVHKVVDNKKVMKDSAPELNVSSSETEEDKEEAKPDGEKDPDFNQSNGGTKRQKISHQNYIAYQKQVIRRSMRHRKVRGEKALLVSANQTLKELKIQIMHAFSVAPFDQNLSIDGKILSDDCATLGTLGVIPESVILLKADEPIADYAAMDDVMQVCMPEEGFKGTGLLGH
Procedure, shortened: as §1

USP5 = biological target: T4, USP5 (UniProt P45974)
T4 sequence (whole entry): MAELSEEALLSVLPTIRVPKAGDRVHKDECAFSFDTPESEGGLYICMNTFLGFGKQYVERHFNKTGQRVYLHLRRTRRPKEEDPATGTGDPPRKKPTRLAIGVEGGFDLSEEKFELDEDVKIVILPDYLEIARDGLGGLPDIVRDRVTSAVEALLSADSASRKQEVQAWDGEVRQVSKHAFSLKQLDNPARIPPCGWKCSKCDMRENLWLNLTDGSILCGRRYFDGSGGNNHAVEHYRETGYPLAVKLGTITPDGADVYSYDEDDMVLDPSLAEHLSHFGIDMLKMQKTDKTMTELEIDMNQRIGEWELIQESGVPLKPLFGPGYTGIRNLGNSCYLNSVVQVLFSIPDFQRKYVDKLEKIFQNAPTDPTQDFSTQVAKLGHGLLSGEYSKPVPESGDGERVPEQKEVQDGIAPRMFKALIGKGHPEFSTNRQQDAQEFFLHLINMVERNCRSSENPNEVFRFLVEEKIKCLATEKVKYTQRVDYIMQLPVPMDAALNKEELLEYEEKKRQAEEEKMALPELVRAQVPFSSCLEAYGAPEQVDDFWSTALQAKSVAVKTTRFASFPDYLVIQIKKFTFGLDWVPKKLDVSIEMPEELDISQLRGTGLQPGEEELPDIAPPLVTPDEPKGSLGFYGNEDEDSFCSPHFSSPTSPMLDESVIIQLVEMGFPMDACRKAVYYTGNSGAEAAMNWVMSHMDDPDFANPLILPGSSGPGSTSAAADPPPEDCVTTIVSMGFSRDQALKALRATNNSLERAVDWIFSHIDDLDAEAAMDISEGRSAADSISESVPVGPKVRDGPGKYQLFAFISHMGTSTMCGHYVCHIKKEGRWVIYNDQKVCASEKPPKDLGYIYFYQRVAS
Procedure, shortened: as §1

USP54 = USP54 (UniProt Q70EL1)
Chain of USP54 (Q70EL1 whole entry): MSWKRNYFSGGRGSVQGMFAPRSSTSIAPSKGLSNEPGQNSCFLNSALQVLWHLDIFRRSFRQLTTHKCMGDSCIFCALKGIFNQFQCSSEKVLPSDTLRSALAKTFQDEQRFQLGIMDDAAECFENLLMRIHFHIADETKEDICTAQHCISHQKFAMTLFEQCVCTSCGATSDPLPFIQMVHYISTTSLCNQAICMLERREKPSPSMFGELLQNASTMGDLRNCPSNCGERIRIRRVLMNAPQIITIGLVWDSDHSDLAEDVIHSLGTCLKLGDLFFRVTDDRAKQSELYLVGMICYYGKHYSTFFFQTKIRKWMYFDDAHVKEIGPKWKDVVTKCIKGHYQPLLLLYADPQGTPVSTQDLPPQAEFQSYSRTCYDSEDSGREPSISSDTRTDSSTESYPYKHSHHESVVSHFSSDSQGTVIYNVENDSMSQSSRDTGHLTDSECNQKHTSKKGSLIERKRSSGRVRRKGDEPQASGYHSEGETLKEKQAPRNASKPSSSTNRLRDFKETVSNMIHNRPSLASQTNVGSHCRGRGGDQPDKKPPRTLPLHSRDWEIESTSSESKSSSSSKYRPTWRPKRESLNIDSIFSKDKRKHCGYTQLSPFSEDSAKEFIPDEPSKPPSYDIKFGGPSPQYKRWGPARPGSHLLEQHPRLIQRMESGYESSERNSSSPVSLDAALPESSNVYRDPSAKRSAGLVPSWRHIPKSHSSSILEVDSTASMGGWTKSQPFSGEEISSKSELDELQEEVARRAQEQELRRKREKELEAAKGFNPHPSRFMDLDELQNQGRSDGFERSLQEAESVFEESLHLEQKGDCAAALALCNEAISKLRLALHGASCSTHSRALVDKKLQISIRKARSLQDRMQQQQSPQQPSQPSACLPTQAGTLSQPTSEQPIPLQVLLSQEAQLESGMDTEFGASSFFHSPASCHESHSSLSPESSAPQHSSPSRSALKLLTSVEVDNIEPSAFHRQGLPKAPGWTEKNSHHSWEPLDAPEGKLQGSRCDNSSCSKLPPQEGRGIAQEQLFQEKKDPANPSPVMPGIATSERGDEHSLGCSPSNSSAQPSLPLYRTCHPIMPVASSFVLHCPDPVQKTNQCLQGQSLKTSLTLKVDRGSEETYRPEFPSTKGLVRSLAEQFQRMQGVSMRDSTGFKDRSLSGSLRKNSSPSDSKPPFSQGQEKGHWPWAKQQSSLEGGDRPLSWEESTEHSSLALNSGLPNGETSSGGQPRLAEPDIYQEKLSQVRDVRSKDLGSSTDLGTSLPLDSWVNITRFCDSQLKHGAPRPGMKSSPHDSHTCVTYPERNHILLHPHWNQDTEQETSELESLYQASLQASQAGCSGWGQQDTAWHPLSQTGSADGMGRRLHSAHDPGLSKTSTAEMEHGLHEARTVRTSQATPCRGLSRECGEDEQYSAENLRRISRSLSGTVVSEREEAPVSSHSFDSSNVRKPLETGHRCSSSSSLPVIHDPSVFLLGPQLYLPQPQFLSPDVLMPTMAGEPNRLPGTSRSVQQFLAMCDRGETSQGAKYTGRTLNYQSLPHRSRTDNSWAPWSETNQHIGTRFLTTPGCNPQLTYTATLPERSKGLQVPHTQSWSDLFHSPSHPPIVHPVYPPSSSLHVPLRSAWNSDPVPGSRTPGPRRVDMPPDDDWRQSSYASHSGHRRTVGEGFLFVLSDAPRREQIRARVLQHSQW
Procedure, shortened: as §1

USP7 = USP7 (UniProt Q93009)
Chain of USP7 (Q93009 whole entry, looked up): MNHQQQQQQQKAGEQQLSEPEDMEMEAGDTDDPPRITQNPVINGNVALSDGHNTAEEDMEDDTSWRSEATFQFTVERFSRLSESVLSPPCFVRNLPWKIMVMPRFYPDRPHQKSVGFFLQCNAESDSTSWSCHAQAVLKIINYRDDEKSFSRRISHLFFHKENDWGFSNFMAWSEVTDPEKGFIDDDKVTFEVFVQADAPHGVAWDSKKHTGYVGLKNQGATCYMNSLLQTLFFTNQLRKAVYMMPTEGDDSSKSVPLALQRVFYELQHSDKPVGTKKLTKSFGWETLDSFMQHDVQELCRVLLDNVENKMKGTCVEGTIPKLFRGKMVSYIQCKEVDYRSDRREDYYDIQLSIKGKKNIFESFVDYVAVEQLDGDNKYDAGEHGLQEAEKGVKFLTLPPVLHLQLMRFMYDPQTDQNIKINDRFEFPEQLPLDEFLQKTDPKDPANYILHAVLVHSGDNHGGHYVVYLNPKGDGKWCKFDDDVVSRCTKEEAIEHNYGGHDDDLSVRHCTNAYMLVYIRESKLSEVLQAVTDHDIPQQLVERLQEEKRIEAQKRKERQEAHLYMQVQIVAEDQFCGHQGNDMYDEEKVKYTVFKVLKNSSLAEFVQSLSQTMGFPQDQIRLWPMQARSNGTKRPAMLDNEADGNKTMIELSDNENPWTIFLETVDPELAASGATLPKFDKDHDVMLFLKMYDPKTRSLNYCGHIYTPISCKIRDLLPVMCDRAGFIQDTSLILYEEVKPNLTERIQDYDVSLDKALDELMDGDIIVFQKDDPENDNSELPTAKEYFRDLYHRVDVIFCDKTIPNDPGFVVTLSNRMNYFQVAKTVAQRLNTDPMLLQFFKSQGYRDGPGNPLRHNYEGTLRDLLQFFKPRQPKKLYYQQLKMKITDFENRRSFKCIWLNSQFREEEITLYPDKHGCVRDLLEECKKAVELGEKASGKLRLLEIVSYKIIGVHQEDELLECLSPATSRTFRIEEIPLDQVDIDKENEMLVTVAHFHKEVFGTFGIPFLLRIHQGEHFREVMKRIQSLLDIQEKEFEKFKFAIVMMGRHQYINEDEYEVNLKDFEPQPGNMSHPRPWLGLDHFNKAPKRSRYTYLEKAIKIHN
Procedure, shortened: as §1

USP8 = biological target: T5, USP8 (UniProt P40818)
T5 sequence (whole entry): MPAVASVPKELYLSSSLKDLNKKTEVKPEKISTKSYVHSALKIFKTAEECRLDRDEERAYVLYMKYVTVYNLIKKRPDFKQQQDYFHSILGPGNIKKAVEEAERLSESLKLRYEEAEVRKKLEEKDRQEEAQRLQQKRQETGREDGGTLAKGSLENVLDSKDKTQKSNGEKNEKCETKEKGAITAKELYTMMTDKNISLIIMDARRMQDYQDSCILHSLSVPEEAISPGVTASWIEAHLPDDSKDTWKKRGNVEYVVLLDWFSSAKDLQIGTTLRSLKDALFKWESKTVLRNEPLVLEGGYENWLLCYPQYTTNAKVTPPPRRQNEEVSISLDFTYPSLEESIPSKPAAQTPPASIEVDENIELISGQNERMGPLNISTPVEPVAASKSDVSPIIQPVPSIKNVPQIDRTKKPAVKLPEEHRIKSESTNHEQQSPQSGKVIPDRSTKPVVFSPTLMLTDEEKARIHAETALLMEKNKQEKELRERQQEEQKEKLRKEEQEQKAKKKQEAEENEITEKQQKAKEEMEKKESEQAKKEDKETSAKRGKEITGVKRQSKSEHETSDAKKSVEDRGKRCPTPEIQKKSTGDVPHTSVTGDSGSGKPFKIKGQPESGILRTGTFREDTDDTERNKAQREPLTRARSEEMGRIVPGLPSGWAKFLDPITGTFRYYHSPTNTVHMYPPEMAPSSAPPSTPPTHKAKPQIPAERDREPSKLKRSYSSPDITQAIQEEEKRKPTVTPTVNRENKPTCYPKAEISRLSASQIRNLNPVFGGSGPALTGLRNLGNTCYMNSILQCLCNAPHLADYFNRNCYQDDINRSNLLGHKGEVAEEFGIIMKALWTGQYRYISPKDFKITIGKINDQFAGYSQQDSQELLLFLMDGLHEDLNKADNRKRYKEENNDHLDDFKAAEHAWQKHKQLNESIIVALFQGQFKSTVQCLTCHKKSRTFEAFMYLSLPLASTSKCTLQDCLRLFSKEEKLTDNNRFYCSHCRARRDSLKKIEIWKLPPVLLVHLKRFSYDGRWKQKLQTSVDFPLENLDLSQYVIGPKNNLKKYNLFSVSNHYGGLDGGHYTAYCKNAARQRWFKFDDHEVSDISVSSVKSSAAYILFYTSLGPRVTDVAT
Procedure, shortened: as §1

Measured: log2 ratio of Biotin-Ahx-Ub-VS probe labelling

O=C(CCl)N1CCC2(CCC(O)CC2)CC1
inactive: USP42 0.175 | USP46 0.0165 | USP47 -0.0514 | USP48 -0.0801 | USP5 0.218 | USP54 0.833 | USP7 -0.00495 | USP8 -0.382
